Among the data in ChEMBL document CHEMBL2218924, “A broad activity screen in support of a chemogenomic map for kinase signalling research and drug discovery” (Biochem J, 2013) are residual activity values, retold here.

Test [1] deals with T1, Serine/threonine-protein kinase haspin (Homo sapiens) (UniProt Q8TF76).
T1 sequence (whole entry): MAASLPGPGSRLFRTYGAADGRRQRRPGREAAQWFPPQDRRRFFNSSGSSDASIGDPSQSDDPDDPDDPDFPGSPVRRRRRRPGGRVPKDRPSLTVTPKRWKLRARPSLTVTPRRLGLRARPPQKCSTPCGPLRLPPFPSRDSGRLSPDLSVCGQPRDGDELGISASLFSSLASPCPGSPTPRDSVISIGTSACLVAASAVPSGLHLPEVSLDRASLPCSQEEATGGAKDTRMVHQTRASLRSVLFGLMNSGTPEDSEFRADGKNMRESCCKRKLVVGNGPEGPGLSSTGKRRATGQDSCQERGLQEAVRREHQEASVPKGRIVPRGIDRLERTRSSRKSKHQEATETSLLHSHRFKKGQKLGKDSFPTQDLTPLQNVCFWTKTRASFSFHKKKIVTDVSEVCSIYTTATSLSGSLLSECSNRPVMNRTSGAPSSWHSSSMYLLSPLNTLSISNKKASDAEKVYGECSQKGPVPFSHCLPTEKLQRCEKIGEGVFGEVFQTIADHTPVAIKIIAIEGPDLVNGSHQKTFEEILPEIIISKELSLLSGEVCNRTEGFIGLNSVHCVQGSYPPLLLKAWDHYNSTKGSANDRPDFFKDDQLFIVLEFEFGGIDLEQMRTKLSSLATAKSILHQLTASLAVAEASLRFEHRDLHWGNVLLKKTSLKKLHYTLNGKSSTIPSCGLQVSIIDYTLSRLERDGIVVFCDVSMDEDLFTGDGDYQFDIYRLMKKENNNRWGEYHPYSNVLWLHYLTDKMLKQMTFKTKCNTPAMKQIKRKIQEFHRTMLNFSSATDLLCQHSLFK
To be noted: at 1 µM.

Test [2] has as its target T1, Serine/threonine-protein kinase haspin (Homo sapiens). Particulars: at 10 µM; call rule not given here.
Test [3] concerns the target Tyrosine-protein kinase HCK (Homo sapiens) (UniProt P08631). To be noted: at 1 µM.
Test [4] shares this target. To be noted: at 10 µM.
For test [5] the target is unchanged. To be noted: at 1 µM. This is another data set of the same source.
The target is the same in test [6]. Particulars: at 10 µM. This is another data set of the same source.
For test [7], the target named is Insulin-like growth factor 1 receptor (Homo sapiens) (UniProt P08069). To be noted: at 1 µM.
Chain of Insulin-like growth factor 1 receptor (Homo sapiens) (P08069 31-736 limits assumed): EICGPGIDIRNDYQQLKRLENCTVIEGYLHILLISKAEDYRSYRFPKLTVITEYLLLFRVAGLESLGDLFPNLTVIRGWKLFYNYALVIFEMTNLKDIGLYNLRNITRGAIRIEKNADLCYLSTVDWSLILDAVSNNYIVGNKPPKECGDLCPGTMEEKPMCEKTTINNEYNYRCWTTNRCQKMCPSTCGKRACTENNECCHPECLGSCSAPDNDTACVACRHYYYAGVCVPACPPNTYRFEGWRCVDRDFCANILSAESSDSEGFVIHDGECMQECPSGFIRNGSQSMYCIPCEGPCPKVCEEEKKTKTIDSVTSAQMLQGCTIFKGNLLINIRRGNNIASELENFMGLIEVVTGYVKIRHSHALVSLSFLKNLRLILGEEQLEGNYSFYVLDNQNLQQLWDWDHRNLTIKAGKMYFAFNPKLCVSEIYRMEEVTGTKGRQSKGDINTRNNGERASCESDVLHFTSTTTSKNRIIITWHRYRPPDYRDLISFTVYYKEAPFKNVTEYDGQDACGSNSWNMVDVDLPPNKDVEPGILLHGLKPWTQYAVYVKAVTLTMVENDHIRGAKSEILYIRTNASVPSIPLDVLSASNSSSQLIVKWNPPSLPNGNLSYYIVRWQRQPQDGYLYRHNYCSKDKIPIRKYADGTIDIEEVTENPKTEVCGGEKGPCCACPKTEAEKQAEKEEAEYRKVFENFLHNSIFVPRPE
Chain of Insulin-like growth factor 1 receptor (Homo sapiens) (P08069 741-1367 limits assumed): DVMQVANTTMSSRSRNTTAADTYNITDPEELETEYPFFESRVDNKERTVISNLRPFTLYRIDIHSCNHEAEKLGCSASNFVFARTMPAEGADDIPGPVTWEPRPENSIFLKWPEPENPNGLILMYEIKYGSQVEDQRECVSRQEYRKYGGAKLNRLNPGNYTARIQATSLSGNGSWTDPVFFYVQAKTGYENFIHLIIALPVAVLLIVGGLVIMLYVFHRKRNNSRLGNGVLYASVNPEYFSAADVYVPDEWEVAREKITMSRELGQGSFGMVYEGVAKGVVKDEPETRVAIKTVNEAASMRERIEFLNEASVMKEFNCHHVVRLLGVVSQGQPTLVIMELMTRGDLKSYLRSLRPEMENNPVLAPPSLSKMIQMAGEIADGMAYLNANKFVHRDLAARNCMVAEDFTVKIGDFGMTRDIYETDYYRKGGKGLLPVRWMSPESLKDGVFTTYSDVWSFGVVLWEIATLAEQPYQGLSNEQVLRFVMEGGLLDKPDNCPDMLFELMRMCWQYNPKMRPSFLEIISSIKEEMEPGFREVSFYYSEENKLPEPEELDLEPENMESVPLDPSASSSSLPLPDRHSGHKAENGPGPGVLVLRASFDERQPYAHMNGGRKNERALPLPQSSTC
The target is the same in test [8]. Particulars: at 10 µM.
Test [9] deals with Protein kinase C eta type (Homo sapiens) (UniProt P24723). Particulars: at 10 µM.
Chain of Protein kinase C eta type (Homo sapiens) (P24723 whole entry): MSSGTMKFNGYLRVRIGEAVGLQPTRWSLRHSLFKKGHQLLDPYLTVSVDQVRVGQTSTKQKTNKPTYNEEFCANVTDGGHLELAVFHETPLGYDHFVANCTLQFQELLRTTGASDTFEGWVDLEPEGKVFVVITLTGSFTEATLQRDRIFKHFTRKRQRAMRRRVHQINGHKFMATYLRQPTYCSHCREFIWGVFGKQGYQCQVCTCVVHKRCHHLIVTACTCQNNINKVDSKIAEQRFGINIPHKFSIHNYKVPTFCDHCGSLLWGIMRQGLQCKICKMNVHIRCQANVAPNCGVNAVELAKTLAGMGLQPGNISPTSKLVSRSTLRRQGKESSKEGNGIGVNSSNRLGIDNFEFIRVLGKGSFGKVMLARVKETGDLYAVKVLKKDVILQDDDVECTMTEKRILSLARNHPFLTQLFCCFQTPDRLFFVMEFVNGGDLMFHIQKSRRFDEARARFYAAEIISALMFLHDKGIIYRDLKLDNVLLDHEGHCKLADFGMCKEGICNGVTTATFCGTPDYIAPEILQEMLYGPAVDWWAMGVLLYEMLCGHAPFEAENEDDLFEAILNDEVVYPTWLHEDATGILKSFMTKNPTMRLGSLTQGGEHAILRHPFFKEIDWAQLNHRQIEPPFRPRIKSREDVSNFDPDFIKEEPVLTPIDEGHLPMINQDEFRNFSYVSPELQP
The target of test [10] is Protein kinase C theta type (Homo sapiens) (UniProt Q04759). Particulars: at 1 µM.
Chain of Protein kinase C theta type (Homo sapiens) (Q04759 whole entry, looked up): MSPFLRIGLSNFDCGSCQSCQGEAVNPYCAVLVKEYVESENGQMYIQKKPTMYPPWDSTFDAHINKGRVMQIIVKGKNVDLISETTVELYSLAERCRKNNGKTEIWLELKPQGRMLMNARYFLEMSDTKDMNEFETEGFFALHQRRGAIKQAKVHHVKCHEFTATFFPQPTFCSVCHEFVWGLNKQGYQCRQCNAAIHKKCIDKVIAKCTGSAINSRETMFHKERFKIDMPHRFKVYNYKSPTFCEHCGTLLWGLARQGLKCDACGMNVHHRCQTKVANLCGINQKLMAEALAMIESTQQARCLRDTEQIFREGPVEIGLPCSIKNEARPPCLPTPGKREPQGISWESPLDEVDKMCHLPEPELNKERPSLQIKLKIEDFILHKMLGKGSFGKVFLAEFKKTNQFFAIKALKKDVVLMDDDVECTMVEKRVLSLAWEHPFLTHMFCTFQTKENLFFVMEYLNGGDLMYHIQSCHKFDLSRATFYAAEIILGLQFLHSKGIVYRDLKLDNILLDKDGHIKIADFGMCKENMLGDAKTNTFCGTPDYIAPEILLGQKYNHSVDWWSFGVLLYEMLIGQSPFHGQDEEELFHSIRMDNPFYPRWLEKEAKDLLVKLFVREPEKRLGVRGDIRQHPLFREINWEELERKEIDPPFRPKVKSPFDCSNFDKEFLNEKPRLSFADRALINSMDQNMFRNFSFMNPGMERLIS
Test [11] shares this target. To be noted: at 10 µM.
For test [12], the target named is Homeodomain-interacting protein kinase 3 (Homo sapiens) (UniProt Q9H422). Particulars: at 10 µM.
Chain of Homeodomain-interacting protein kinase 3 (Homo sapiens) (Q9H422 whole entry, looked up): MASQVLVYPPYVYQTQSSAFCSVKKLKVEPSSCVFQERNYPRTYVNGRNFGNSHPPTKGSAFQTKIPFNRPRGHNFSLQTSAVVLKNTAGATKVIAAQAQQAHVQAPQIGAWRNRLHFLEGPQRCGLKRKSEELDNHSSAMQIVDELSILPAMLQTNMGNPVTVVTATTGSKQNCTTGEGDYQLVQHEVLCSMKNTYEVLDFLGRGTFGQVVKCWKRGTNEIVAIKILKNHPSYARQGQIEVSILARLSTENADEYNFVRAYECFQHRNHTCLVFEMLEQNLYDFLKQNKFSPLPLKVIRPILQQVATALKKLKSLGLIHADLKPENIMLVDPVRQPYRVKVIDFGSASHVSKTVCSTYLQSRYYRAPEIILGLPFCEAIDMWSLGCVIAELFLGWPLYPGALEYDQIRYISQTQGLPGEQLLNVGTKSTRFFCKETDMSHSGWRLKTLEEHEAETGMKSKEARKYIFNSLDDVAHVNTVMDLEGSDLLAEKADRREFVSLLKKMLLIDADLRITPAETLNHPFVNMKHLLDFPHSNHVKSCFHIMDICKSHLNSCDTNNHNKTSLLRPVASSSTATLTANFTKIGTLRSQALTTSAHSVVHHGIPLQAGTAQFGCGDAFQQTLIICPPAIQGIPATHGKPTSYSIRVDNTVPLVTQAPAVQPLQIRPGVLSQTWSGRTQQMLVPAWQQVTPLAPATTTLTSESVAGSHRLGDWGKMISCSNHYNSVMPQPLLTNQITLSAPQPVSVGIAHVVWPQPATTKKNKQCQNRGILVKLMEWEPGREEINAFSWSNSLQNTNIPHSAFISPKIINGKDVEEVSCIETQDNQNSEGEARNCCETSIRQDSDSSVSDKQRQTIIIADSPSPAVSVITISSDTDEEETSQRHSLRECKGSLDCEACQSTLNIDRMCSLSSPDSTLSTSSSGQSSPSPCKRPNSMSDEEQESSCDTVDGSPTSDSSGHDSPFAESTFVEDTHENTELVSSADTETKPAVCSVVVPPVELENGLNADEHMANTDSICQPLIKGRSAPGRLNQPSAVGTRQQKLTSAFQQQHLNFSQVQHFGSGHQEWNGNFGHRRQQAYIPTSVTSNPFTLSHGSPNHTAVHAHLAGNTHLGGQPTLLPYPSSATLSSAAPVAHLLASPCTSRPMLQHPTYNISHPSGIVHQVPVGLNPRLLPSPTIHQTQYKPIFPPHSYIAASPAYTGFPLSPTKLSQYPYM
The target in test [13] is T2, Serine/threonine-protein kinase D2 (Homo sapiens) (UniProt Q9BZL6).
T2 sequence (whole entry): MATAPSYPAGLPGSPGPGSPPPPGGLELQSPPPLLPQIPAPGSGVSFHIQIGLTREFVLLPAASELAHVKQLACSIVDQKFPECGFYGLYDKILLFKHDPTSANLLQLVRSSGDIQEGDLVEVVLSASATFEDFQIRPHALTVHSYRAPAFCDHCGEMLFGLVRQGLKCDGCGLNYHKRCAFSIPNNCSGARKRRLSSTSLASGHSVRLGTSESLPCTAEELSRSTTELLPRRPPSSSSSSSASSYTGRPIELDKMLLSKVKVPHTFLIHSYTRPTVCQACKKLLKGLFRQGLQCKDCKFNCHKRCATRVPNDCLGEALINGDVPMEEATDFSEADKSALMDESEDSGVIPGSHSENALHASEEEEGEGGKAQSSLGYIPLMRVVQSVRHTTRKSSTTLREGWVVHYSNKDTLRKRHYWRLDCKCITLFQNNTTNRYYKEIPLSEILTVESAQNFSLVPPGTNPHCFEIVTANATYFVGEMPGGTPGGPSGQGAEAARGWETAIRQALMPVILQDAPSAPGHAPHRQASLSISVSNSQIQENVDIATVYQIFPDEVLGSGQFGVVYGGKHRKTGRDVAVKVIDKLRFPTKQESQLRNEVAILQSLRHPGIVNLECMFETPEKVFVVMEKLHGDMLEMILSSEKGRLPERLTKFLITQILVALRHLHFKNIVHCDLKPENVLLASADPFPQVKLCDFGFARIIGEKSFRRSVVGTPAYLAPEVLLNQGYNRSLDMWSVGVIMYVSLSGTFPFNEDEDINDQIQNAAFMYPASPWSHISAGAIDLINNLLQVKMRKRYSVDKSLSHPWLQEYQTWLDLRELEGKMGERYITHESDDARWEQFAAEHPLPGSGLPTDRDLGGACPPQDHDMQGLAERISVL
Particulars: at 1 µM.

Test [14] deals with T2, Serine/threonine-protein kinase D2 (Homo sapiens). Particulars: at 10 µM.
Test [15] concerns the target T3, Serine/threonine-protein kinase D1 (Homo sapiens) (UniProt Q15139).
T3 sequence (whole entry): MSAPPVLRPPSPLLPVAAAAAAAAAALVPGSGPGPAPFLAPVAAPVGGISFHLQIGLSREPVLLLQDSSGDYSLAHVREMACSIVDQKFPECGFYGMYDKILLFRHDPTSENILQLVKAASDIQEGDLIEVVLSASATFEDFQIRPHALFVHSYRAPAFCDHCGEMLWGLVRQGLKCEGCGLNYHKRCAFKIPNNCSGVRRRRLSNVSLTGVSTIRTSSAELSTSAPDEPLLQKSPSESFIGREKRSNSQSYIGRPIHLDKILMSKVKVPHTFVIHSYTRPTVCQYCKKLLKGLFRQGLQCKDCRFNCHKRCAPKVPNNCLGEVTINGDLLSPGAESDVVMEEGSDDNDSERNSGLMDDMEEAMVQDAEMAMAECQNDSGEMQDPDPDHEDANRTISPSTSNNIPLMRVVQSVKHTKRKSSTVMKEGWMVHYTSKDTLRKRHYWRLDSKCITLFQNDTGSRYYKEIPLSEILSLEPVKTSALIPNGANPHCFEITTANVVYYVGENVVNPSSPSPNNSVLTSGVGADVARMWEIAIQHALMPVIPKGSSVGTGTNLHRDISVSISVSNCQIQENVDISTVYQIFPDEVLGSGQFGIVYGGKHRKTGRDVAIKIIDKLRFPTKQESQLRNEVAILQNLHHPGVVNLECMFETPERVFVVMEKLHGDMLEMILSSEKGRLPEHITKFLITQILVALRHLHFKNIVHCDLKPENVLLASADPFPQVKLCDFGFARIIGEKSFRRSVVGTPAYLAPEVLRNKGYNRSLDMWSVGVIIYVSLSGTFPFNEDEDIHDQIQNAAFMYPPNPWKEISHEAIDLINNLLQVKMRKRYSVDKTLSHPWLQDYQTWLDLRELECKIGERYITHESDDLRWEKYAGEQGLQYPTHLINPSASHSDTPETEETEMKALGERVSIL
Particulars: at 1 µM.

For test [16], the target named is T3, Serine/threonine-protein kinase D1 (Homo sapiens). To be noted: at 10 µM.
For test [17], the target named is T4, Protein kinase C zeta type (Homo sapiens) (UniProt Q05513).
T4 sequence (whole entry): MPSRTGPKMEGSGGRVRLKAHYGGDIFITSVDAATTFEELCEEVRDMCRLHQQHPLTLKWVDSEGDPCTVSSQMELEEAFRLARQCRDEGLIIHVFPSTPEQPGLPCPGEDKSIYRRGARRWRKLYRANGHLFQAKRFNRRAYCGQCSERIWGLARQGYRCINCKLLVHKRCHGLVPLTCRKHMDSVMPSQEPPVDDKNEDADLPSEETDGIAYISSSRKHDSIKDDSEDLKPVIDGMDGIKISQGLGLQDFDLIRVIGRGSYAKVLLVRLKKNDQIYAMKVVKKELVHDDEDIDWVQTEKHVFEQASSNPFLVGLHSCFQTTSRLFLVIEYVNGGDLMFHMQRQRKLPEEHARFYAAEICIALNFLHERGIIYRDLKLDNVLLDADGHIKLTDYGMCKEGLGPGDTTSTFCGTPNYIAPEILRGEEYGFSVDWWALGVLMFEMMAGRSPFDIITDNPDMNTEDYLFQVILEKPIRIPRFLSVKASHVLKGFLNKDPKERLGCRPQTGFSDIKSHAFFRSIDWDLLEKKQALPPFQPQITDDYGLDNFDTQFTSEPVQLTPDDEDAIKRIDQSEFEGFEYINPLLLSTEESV
To be noted: at 10 µM.

The target in test [18] is Protein kinase C eta type (Homo sapiens) (UniProt P24723). To be noted: at 1 µM.
Test [19] deals with T5, Protein kinase C iota type (Homo sapiens) (UniProt P41743).
T5 sequence (whole entry): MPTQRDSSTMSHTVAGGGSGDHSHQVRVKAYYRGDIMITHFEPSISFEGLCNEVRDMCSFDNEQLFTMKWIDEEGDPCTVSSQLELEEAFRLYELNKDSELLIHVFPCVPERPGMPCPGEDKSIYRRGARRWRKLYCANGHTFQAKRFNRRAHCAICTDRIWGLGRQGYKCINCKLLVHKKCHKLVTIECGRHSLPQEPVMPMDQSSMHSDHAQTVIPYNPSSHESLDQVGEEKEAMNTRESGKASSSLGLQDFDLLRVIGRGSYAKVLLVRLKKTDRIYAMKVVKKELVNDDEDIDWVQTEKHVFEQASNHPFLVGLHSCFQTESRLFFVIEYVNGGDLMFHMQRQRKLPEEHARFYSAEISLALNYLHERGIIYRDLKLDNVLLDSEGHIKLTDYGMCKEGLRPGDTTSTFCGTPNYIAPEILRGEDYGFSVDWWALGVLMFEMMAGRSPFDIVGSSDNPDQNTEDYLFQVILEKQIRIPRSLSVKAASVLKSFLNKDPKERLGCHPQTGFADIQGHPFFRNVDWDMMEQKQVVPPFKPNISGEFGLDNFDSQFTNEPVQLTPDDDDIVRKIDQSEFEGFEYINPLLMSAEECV
To be noted: at 1 µM.

Test [20] deals with T5, Protein kinase C iota type (Homo sapiens). Particulars: at 10 µM.

Chain of Tyrosine-protein kinase HCK (Homo sapiens) (P08631 2-526 limits assumed): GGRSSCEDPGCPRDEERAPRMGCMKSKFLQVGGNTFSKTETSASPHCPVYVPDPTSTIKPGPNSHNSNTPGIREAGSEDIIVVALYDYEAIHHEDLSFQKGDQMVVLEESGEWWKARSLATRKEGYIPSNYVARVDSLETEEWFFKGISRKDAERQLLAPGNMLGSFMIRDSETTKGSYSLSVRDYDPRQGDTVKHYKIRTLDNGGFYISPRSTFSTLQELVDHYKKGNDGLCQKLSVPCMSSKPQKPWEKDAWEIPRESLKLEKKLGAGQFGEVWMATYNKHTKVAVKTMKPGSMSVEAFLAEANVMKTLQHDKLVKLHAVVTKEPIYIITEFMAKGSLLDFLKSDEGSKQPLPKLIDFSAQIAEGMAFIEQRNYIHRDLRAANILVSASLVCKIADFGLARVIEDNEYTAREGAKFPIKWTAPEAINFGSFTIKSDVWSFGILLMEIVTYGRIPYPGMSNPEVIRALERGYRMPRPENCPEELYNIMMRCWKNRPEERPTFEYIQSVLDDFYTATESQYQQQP

The term residual activity denotes the signal under treatment as a percentage of the control signal. For the molecule `O=C1NC(=O)C(c2cn(CCCO)c3ncccc23)=C1c1cnccn1`, the residual activity in [1] amounted to 69%; in [2] it was 55%; in test [3] it was 66%; in [4], 48%; in test [5], 95%; in [6] it was 96%. Moreover, the residual activity in [7] was found to be 138%; in test [8], 124%; in test [9], 87%; in test [10], 97%; in [11] it was 77%.

On to `O=C(CCCc1ccc(-c2ccccc2F)cc1)Nc1ccc(O)cc1`, for which the residual activity in test [12] stood at 98%; in [2] it was 98%; in test [3], 96%; in test [4], 62%; in test [5], 106%; in [6] it was 89%. The residual activity came to 104% in [7]; 100% in test [8]; 100% in [10]; 105% in [11]; 110% in test [13]; 98% in test [14].

On to `CCN1/C(=C/C(C)=O)Sc2ccc(OC)cc21`, for which the residual activity in [12] came to 75%; in test [1], 17%; in test [2] it was 4%; in [3], 76%; in test [4], 71%; in test [7] it was 70%. Also, the values for the residual activity in [15], in [16] and in test [14] were 59%, 18% and 70%, respectively.

Turning to `CC(C)(C)c1nc2c3ccc(F)cc3c3c(=O)[nH]ccc3c2[nH]1`, the residual activity in test [12] came out at 45%; in [1] it was 74%; in [2], 34%; in test [3], 49%; in test [4], 31%; in test [5], 68%. The residual activity was 60% in [6]; 119% in test [7]; 8% in test [15]; 16% in [16]; 40% in [13]; 22% in test [14].

As for `NC(=O)Nc1sc(-c2ccc(F)cc2)cc1C(N)=O`, the residual activity stood at 90% in test [12]; 63% in [1]; 51% in test [2]; 24% in test [3]; 6% in test [4]; 37% in test [5]. Further, the residual activity in test [6] was 7%; in test [7], 82%; in test [8], 32%; in test [17], 100%; in test [18], 74%; in test [9], 60%. The residual activity in [10] was 83%; in [11], 50%; in [19] it was 109% (inactive); in test [20], 107%; in test [15], 58%; in [16], 29%. Besides, the residual activity in [13] stood at 100%; in test [14], 64%.

`COc1ccc2c(c1)c(C1=C(c3c[nH]c4ccccc34)C(=O)NC1=O)cn2CCCN(C)C`: the residual activity in test [12] is 22%; in test [1], 98%; in [2] it was 56%; in [3] it was 65%; in [4], 53%; in test [5], 98%. Besides, the residual activity in test [6] was determined as 72%; in test [7] it was 134%; in test [8], 104%; in test [17], 27%; in test [18], 10%; in test [9], 2%. In addition, the residual activity in test [10] worked out at 3%; in [11] it was 1%; in test [20] it was 62%; in test [15] it was 108%; in test [16], 58%; in test [13] it was 98%. Further, the residual activity in [14] is 102%.

Take `CCN(CC)CCNC(=O)c1c(C)[nH]c(/C=C2\C(=O)Nc3ccc(Cl)cc32)c1C`: the residual activity in test [12] was -5%; in test [1], 43%; in test [2] it was 12%; in test [3], 13%; in test [4], 3%; in test [5], 9%. In addition, the residual activity in [6] turned out to be 0%; in test [7] it was 135%; in test [8] it was 13%; in [15], 38%; in test [16], 4%; in test [13], 73%. Further, the residual activity in [14] was 16%.

As to `N#C/C(=C1/Nc2ccccc2S1)c1ccnc(NCCc2cccnc2)n1`, the residual activity was 21% in test [12]; 36% in test [1]; -2% in test [2]; 60% in [3]; 26% in test [4]; 88% in test [5]. The residual activity stood at 68% in [6]; 143% in test [7]; 72% in [8]; 95% in [10]; 72% in test [11]; 73% in [15]. Further, the residual activity in [16] stood at 36%.
